Source: article PMC7862700, “An all-to-all approach to the identification of sequence-specific readers for epigenetic DNA modifications on cytosine”

Experiments:
Assay in all cases: DAPPL (digital affinity profiling via proximity ligation, sequencing); 10 mM Tris-HCl pH 7.5, 50 mM NaCl, 1 mM DTT, 4% glycerol, room temperature, 30 min; GST-TFs on glutathione beads, 16-mer random dsDNA library, 0.1% formaldehyde crosslink after washing; high values mean tight binding
Settings in all cases: protein: recombinant; tags: N-terminal GST; dsDNA, one strand shown
ELK1 = target: T1, ELK1 (Homo sapiens, UniProt P19419 1-428)
T1 sequence: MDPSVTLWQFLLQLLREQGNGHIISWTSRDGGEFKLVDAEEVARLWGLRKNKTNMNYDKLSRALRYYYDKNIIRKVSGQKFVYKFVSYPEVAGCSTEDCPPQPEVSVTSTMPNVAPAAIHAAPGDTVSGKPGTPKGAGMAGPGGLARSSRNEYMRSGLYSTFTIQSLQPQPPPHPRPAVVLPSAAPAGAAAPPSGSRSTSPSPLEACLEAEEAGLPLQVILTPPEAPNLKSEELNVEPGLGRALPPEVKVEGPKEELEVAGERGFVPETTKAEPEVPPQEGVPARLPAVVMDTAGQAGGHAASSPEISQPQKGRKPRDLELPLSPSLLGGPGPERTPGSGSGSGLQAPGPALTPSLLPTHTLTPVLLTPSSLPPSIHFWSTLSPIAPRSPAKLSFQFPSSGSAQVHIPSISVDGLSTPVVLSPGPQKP
Method in brief: (§1)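 Beads coated with glutathione captured GST-fused human transcription factors that had been expressed in yeast, and the factors were then given DNA barcodes and pooled with a tag-only sample. The pools were incubated with 200 nmole of a random double-stranded 16-mer DNA library in Tris/NaCl/DTT/glycerol buffer for 30 min at room temperature, washed, crosslinked with 0.1% formaldehyde and proximity-ligated with BsaI/T4 ligase at 37 °C for 1 h. PCR amplification and Illumina NextSeq500 sequencing came last. Binding signal is each hexamer's read frequency for a factor divided by its frequency for the tag-only sample.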

GABPA = target: T2, GABPA (Homo sapiens, UniProt Q06546 1-454)
T2 sequence: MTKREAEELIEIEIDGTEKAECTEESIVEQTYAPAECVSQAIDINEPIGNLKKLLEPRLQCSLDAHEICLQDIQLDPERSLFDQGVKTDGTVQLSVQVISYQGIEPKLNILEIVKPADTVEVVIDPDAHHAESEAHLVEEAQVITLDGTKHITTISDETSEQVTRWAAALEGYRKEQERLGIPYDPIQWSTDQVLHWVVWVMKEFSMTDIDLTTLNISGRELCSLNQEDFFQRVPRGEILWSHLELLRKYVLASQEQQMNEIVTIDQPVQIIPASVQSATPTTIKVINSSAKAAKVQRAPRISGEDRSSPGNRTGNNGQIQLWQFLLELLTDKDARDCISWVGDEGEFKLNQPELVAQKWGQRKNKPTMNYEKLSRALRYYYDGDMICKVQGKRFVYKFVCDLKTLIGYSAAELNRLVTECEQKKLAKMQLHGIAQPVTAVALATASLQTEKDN
Method in brief: as §1

ERG = target: T3, ERG (Homo sapiens, UniProt P11308 1-479)
T3 sequence: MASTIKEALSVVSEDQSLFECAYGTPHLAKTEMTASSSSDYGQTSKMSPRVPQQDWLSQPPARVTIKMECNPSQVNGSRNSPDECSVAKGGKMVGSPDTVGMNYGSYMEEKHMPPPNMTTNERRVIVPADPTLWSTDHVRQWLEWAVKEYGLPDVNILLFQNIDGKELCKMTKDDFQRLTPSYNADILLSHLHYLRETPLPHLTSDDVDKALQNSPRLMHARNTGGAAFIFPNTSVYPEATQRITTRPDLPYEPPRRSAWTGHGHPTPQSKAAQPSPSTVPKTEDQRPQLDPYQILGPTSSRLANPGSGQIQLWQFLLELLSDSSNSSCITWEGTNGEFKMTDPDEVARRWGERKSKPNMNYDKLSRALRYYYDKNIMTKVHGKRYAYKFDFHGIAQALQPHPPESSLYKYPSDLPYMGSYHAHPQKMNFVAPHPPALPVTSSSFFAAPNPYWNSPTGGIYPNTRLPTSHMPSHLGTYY
Method in brief: as §1

ELF1 = ELF1 (Homo sapiens, UniProt P32519 1-619)
Method in brief: as §1

EHF = target: T4, EHF (Homo sapiens, UniProt Q9NZC4 1-300)
T4 sequence: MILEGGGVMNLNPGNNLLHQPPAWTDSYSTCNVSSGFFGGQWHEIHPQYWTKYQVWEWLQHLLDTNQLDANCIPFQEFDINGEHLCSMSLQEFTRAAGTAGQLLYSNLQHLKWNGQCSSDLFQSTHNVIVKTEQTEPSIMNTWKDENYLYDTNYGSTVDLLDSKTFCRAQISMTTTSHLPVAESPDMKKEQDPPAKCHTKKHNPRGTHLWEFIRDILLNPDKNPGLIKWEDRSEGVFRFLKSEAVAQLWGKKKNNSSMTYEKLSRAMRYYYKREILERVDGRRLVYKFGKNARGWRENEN
Method in brief: as §1

SPIB = SPIB (Homo sapiens, UniProt Q01892 1-262)
Method in brief: as §1

ETV5 = ETV5 (Homo sapiens, UniProt P41161 1-510)
Method in brief: as §1

SPIC = target: T5, SPIC (Homo sapiens, UniProt Q8N5J4 1-248)
T5 sequence: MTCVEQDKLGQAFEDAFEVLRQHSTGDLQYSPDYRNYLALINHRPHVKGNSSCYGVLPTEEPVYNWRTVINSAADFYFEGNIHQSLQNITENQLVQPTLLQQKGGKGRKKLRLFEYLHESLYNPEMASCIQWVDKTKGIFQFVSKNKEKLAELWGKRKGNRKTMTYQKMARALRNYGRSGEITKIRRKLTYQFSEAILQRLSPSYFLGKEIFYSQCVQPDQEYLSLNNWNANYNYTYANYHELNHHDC
Method in brief: as §1

ELF4 = ELF4 (Homo sapiens, UniProt Q99607 1-663)
Method in brief: as §1

ELK4 = target: T6, ELK4 (Homo sapiens, UniProt P28324-2 1-405)
T6 sequence: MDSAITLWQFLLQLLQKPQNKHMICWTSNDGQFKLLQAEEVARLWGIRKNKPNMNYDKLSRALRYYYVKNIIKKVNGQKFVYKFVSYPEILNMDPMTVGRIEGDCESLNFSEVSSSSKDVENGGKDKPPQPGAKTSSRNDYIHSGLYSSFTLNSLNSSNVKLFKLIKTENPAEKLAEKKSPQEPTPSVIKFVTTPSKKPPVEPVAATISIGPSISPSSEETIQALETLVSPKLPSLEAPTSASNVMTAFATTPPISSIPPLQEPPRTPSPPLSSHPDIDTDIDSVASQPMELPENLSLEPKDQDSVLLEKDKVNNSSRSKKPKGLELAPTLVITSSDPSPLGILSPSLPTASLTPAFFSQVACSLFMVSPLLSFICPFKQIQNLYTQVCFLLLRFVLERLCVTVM
Method in brief: as §1

ELF3 = target: T7, ELF3 (Homo sapiens, UniProt P78545 1-371)
T7 sequence: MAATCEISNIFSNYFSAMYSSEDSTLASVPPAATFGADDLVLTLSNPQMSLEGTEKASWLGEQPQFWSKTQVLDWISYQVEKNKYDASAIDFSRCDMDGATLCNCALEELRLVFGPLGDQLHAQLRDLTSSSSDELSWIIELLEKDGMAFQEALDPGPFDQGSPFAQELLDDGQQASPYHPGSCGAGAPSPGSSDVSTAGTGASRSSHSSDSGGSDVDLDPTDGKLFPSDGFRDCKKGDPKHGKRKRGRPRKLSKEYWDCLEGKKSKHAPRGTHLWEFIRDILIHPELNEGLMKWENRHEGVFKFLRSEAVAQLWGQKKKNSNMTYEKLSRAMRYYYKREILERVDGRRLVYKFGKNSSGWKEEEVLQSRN
Method in brief: as §1

ETV1 = ETV1 (Homo sapiens, UniProt P50549 1-477)
Method in brief: as §1

ETV3L = target: T8, ETV3L (Homo sapiens, UniProt Q6ZN32 1-361)
T8 sequence: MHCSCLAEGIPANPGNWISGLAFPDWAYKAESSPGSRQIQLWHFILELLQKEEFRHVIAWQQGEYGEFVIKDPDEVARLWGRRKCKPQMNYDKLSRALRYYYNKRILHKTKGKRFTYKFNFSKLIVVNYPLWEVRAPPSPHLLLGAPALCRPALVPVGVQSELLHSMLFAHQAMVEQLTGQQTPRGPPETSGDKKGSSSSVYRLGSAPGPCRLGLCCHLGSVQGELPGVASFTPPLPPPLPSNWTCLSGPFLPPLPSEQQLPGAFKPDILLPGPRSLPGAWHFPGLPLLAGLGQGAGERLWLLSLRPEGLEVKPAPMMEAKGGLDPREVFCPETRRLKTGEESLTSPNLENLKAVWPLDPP
Method in brief: as §1

ETS2 = target: T9, ETS2 (Homo sapiens, UniProt P15036 1-469)
T9 sequence: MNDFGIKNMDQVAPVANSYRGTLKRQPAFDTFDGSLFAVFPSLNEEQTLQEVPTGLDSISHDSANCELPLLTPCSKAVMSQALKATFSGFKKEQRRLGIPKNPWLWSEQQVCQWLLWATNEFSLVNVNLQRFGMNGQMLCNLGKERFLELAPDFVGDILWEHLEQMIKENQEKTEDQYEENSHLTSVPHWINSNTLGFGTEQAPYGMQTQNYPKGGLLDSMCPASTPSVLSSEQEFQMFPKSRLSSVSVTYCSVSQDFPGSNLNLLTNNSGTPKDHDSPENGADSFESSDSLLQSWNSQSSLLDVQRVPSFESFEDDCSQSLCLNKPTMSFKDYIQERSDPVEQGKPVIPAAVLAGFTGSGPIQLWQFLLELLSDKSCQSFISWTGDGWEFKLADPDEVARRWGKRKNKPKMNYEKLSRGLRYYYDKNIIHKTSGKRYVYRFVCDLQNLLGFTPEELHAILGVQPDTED
Method in brief: as §1

SPDEF = target: T10, SPDEF (Homo sapiens, UniProt O95238 1-335)
T10 sequence: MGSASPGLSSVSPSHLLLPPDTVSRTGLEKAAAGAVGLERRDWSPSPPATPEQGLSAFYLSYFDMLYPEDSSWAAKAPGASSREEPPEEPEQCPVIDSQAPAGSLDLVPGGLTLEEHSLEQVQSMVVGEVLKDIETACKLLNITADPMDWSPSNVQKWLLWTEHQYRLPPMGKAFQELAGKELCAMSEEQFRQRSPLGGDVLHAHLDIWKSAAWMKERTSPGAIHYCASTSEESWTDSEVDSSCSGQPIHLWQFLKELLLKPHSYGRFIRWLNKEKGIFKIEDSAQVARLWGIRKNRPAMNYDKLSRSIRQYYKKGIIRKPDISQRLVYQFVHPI
Method in brief: as §1

ETV7 = target: T11, ETV7 (Homo sapiens, UniProt Q9Y603 1-341)
T11 sequence: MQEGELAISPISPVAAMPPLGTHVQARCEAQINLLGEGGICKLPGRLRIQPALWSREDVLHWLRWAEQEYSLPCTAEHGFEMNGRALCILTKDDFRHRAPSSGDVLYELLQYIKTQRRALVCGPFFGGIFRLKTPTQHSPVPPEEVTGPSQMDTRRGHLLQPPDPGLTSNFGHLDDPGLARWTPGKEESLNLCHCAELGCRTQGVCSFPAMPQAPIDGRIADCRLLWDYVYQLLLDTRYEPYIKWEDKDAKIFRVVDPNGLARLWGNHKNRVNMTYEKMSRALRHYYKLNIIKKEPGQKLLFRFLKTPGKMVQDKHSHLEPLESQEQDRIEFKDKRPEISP
Method in brief: as §1

ETV6 = ETV6 (Homo sapiens, UniProt P41212 1-452)
Method in brief: as §1

ETV1, sequence (P50549 whole entry): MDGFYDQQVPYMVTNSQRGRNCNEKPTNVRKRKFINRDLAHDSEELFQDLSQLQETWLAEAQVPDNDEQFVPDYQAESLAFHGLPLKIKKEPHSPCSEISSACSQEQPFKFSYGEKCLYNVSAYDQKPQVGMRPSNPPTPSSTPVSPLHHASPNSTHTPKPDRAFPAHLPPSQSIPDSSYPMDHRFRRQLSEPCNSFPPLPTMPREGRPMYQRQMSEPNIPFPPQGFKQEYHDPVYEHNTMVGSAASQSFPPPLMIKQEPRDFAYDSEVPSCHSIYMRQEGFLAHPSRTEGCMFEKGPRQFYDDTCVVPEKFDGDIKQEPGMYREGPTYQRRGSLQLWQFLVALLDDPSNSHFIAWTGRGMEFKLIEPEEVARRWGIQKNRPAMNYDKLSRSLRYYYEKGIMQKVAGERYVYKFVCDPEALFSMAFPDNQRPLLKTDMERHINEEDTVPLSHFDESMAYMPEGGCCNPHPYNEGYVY
ELF4, sequence (Q99607 whole entry): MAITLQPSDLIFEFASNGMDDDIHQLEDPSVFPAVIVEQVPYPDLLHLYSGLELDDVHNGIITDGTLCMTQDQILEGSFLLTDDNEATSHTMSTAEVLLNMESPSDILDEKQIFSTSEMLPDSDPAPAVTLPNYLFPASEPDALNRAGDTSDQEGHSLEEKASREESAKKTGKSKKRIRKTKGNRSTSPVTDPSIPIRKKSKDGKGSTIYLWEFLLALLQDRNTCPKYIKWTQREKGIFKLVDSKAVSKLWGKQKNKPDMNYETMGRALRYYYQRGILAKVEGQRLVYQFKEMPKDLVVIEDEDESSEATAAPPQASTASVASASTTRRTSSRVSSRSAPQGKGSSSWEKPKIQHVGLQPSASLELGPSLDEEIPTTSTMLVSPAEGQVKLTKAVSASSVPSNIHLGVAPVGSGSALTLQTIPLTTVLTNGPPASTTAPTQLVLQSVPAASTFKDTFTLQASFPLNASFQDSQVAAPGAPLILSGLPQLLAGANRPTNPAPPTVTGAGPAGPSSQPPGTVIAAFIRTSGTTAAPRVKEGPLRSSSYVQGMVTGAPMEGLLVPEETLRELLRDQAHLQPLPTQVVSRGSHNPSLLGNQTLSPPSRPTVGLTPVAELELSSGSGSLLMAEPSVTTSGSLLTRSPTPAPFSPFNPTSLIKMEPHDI
ETV5, sequence (P41161 whole entry): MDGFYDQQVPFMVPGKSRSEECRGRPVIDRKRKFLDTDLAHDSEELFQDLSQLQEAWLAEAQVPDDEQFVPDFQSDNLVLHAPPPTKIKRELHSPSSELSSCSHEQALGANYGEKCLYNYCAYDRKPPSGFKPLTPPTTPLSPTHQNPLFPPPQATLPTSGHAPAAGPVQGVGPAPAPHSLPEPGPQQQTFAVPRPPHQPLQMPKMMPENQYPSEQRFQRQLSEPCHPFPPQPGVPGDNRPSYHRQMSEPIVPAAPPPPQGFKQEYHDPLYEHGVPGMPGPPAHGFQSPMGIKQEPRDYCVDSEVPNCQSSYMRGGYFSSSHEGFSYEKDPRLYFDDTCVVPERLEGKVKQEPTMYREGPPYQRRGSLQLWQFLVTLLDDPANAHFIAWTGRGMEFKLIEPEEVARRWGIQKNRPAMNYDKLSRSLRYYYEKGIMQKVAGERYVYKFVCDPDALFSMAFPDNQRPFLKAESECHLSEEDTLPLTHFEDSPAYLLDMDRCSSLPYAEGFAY
ETV6, sequence (P41212 whole entry): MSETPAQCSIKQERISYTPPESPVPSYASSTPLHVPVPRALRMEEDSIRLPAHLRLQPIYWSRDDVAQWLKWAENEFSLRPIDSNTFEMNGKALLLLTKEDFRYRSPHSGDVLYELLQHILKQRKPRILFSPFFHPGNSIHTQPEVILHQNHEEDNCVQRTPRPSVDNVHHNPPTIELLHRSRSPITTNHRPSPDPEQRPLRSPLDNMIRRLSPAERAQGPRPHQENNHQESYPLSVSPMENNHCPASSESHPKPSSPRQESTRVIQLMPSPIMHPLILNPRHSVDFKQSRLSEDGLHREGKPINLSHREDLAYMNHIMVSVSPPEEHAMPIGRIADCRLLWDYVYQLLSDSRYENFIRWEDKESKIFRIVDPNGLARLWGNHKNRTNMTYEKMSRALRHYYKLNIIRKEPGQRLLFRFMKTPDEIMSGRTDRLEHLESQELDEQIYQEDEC
ELF1, sequence (P32519 whole entry): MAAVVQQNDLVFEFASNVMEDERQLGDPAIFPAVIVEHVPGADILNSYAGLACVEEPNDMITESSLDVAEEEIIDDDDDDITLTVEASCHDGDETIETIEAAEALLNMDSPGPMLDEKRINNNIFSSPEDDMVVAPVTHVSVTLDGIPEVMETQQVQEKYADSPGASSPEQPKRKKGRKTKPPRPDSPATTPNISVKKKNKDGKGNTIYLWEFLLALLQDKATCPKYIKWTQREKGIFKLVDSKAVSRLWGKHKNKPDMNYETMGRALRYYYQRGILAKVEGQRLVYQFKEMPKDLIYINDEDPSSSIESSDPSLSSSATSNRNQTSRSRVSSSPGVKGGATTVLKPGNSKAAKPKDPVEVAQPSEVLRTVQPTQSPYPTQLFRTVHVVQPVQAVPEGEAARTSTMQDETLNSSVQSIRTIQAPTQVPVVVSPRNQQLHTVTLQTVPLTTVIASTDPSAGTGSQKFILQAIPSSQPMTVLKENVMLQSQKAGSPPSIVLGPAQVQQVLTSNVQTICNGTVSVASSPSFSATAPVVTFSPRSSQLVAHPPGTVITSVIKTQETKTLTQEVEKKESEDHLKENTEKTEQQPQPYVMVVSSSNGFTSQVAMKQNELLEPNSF
SPIB, sequence (Q01892 whole entry): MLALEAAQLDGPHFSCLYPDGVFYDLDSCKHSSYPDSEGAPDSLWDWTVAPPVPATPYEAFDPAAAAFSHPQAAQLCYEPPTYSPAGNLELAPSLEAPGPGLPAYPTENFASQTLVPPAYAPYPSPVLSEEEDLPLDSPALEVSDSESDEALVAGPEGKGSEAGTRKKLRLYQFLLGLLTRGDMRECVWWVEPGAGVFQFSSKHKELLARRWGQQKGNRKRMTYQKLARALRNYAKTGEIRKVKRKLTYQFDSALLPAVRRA

GCAGCT
binding signal (ELK1): 1.04 fold enrichment (6-mer frequency, TF over GST control) | binding signal (GABPA): 1.07 fold enrichment (6-mer frequency, TF over GST control) | binding signal (ERG): 1.02 fold enrichment (6-mer frequency, TF over GST control) | binding signal (ELF1): 1.06 fold enrichment (6-mer frequency, TF over GST control) | binding signal (EHF): 1.03 fold enrichment (6-mer frequency, TF over GST control) | binding signal (SPIB): 1.01 fold enrichment (6-mer frequency, TF over GST control) | binding signal (ETV5): 1.08 fold enrichment (6-mer frequency, TF over GST control) | binding signal (SPIC): 1.14 fold enrichment (6-mer frequency, TF over GST control) | binding signal (ELF4): 1.06 fold enrichment (6-mer frequency, TF over GST control) | binding signal (ELK4): 1.08 fold enrichment (6-mer frequency, TF over GST control) | binding signal (ELF3): 1.07 fold enrichment (6-mer frequency, TF over GST control) | binding signal (ETV1): 1.13 fold enrichment (6-mer frequency, TF over GST control) | binding signal (ETV3L): 1.08 fold enrichment (6-mer frequency, TF over GST control) | binding signal (ETS2): 1.08 fold enrichment (6-mer frequency, TF over GST control) | binding signal (SPDEF): 1.06 fold enrichment (6-mer frequency, TF over GST control) | binding signal (ETV7): 1.11 fold enrichment (6-mer frequency, TF over GST control) | binding signal (ETV6): 1.06 fold enrichment (6-mer frequency, TF over GST control)
